Consider 14 compounds from PubChem BioAssay (Tox21).

“And” between values parts separate entries of the source, which are not always exact repeats. Equal values may be shown once. Results filed as inconclusive are left out. A structure can be active in one record and inactive in another. The source made the active and inactive calls. Unless noted, calls follow the shape of the dose curve; as a rule, active = well fitted curve in the direction sought with a large enough effect in the repeat runs; inconclusive = weak or mixed curves; inactive = no such curve, though single readings can be large; an effect the other way counts as inactive or inconclusive.

The nature of experiment [1]: qHTS assay to identify small molecule antagonists of the glucocorticoid receptor (GR) signaling pathway - cell viability counter screen (AID 720693). Also: nearly all actives have a fitted effect of over 55% in size. For orientation: Quantitative high-throughput screening tests each substance at several concentrations.
Experiment [2] can be described thus: qHTS assay for identifying genotoxic compounds that show differential cytotoxicity against isogenic chicken DT40 cell lines with known DNA damage response pathways - wild type cell line (AID 743012). Also: nearly all actives have a fitted effect of over 60% in size. Also: potency is read from the fitted curve at half-maximal effect. The method in brief:
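First, wild type DT40 cells were plated at 300 per well and equilibrated about 0.5 h at 37 C/5% CO2. Next, compounds in DMSO were added and exposure lasted 40 h. Finally, CellTiter-Glo was added for 30 min at room temperature and luminescence recorded.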

Experiment [3] in a line: qHTS assay for identifying genotoxic compounds that show differential cytotoxicity against isogenic chicken DT40 cell lines with known DNA damage response pathways - Rev3 mutant cell line (AID 743014). Also: nearly all actives have a fitted effect of over 55% in size. Also: potency is read from the fitted curve at half-maximal effect.
The nature of experiment [4]: qHTS assay for identifying genotoxic compounds that show differential cytotoxicity against isogenic chicken DT40 cell lines with known DNA damage response pathways - Rad54/Ku70 mutant cell line (AID 743015). Also: nearly all actives have a fitted effect of over 60% in size. Also: potency is read from the fitted curve at half-maximal effect.
The nature of experiment [5]: qHTS assay to identify small molecule antagonists of the androgen receptor (AR) signaling pathway - cell viability counter screen (AID 743033; also: nearly all actives have a fitted effect of over 45% in size; also: potency is read from the fitted curve at half-maximal effect).
Experiment [6] can be described thus: qHTS assay to identify small molecule antagonists of the androgen receptor (AR) signaling pathway using the MDA cell line - cell viability counter screen (AID 743041; also: nearly all actives have a fitted effect of over 45% in size). The method in brief:
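R1881-driven MDA-kb2 AR-luc cells, 3,000/well, were dosed with library compounds for 16 h; cell health came from CellTiter-Fluor fluorescence in the reporter wells.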

The nature of experiment [7]: qHTS assay to identify small molecule antagonists of the thyroid receptor (TR) signaling pathway - cell viability counter screen (AID 743064). Also: nearly all actives have a fitted effect of over 50% in size. Also: potency is read from the fitted curve at half-maximal effect. In outline: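 In rat pituitary GH3.TRE-Luc reporter cells co-exposed to compound and 1 nM T3 for 23.5 h, cytotoxicity was assessed with CellTiter-Fluor in the same wells, read by fluorescence.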
In experiment [8] the target is Estrogen receptor (Homo sapiens) (UniProt P03372). The experiment in a line: qHTS assay to identify small molecule antagonists of the estrogen receptor alpha (ER-alpha) signaling pathway (AID 743069; active = well fitted curve in the direction sought with a large enough effect in the signal ratio in the repeat runs, not every such curve was filed as active; the % refers to the signal ratio). The method in brief:
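Compound effects are measured against 17beta-estradiol stimulation in HEK293 cells with a UAS-controlled beta-lactamase reporter for ER-alpha. Exposure lasts 18 hr at 37C; LiveBLAzer B/G FRET substrate follows for 2 hr at room temperature.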

Experiment [9] in a line: qHTS assay to identify small molecule antagonists of the estrogen receptor alpha (ER-alpha) signaling pathway - cell viability counter screen (AID 743074; calls by dose curve;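 also: HEK293 cells carrying ER-alpha-UAS-bla reporter stimulated with 17beta-estradiol; nearly all actives have a fitted effect of over 45% in size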; also: potency is read from the fitted curve at half-maximal effect).
The target of experiment [10] is Estrogen receptor (Homo sapiens) (UniProt P03372). The experiment in a line: qHTS assay to identify small molecule agonists of the estrogen receptor alpha (ER-alpha) signaling pathway (AID 743075; calls by dose curve).
Sequence of Estrogen receptor (Homo sapiens) (P03372 whole entry, looked up): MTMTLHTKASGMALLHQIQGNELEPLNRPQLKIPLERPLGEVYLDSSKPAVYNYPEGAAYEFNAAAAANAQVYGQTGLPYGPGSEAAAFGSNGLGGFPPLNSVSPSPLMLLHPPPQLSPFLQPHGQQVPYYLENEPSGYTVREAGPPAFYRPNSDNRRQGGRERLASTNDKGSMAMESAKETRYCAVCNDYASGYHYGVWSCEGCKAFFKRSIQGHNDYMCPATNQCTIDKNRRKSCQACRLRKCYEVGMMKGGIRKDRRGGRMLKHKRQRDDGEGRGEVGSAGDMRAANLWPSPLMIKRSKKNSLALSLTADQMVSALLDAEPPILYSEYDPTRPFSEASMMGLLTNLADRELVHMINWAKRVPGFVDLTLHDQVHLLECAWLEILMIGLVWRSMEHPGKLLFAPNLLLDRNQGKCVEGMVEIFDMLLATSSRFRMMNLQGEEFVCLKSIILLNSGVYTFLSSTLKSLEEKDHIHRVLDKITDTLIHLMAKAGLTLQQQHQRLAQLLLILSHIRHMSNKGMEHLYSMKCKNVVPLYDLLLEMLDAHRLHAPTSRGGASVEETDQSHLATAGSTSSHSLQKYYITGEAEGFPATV
For experiment [11] the target is unchanged. The experiment in a line: qHTS assay to identify small molecule agonists of the estrogen receptor alpha (ER-alpha) signaling pathway using the BG1 cell line (AID 743079). Also: nearly all actives have a fitted effect of over 20% in size. Also: potency is read from the fitted curve at half-maximal effect.
The nature of experiment [12]: qHTS assay to identify small molecule antagonists of the estrogen receptor alpha (ER-alpha) signaling pathway using the BG1 cell line (AID 743080; calls by dose curve;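 also: BG1 cells stimulated with 17beta-estradiol alongside compound; series mostly up to about 70 µM; nearly all actives have a fitted effect of over 25% in size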). In outline: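 Seeding, 24 h rest, compound transfer from DMSO, 17beta-estradiol addition, 21.5 h incubation, CellTiter-Fluor (30 min, 37 C), then ONE-Glo (30 min, room temperature): this sequence was run on BG1-Luc-4E2 reporter cells.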

Experiment [13] can be described thus: qHTS assay to identify small molecule antagonists of the estrogen receptor alpha (ER-alpha) signaling pathway using the BG1 cell line - cell viability counter screen (AID 743081).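 Also: compound given together with 17beta-estradiol as the ER stimulus; series mostly up to about 70 µM; nearly all actives have a fitted effect of over 45% in size.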
The target of a further experiment is Aromatase (Homo sapiens) (UniProt P11511). The experiment in a line: qHTS assay to identify aromatase inhibitors (AID 743083). Also: nearly all actives have a fitted effect of over 55% in size. Also: potency is read from the fitted curve at half-maximal effect.
Sequence of Aromatase (Homo sapiens) (P11511 whole entry, looked up): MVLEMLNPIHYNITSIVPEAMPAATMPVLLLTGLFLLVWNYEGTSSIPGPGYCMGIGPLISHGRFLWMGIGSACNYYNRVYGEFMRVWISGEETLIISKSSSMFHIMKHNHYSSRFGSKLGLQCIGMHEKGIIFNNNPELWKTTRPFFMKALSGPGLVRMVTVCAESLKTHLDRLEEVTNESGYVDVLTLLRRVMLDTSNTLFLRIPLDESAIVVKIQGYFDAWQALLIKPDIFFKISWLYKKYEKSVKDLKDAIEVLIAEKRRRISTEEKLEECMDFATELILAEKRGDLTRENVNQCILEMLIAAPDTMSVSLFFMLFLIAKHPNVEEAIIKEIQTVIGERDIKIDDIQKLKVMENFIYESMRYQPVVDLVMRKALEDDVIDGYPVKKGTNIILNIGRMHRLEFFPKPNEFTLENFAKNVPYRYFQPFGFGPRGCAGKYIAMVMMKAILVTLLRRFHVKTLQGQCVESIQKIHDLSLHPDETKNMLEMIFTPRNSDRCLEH
Experiment [14] deals with thyroid hormone receptor (rat, GH3 cells). The experiment in a line: qHTS assay to identify small molecule agonists of the thyroid receptor (TR) signaling pathway (AID 743066; calls by dose curve).
Experiment [15] is described as follows: qHTS assay to identify small molecule antagonists of the thyroid receptor (TR) signaling pathway (AID 743065). Also: nearly all actives have a fitted effect of over 55% in size. Also: potency is read from the fitted curve at half-maximal effect. In outline: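 Antagonism measured as loss of luciferase signal in GH3 cells stably carrying a TRE-luciferase reporter, co-treated with compound and T3 (1 nM final) for 23.5 h at 37 C. Viability was read in the same well by CellTiter-Fluor.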

For `O=C1O[C@H](CO)[C@@H](O)[C@H](O)[C@H]1O`, the Potency result in experiment [1], in experiment [2], in [3], in [4], in experiment [5] and in [6] was “inactive” throughout. The Potency entry in [7], in [8], in experiment [9], in experiment [10], in experiment [11] and in experiment [12] was “inactive” in each case. Moreover, the Potency result (in experiment [13]; with Aromatase (Homo sapiens)) was “inactive” throughout.
With `COC(=O)c1ccccc1O`, the Potency entry in experiment [1], in experiment [2], in experiment [3], in experiment [4], in [5] and in [6] was “inactive” throughout. Also, the Potency entry in experiment [7], in experiment [8], in experiment [9], in [10], in [12] and in experiment [13] was “inactive” each time. In the experiment with Aromatase (Homo sapiens), the Potency result was “inactive”. Besides, the call in [14] was inactive. In [11], the Potency is 23.7 µM (active) and inactive.
For `CC(C)NCC(O)COc1cccc2ccccc12` (stereo unspecified), the Potency entry in experiment [1], in experiment [2], in experiment [5], in experiment [6], in [9] and in experiment [13] was “inactive” each time. Moreover, the Potency result with Aromatase (Homo sapiens) is “inactive”. For the same compound, the Potency is 61.8 µM (active) and inactive in experiment [3]; 61.8 µM (active) and inactive in experiment [4]; 30.6 µM (active) in experiment [7]. For the same compound, in [14], the outcome was inactive.
With `CS(=O)(=O)c1ccc([C@@H](O)[C@@H](CO)NC(=O)C(Cl)Cl)cc1`, the Potency result in experiment [1], in experiment [5], in experiment [6], in [7], in experiment [8] and in experiment [9] was “inactive” in each case. The Potency entry (in [10]; in experiment [11]; in experiment [12]; in experiment [13]; in the experiment with Aromatase (Homo sapiens)) was “inactive” each time. Also, the Potency in [2] was 4.52 µM (active) and 4.92 µM (active); in experiment [3] it was 7.17 µM (active) and 4.38 µM (active); in experiment [4] it was 7.17 µM (active) and 4.92 µM (active). For the same compound, in [14], the outcome was inactive.
For `C=C(C#N)C(=O)OCC`, the Potency entry in experiment [1], in [5], in experiment [6], in experiment [7], in experiment [9] and in experiment [13] was “inactive” throughout. In addition, in the experiment with Aromatase (Homo sapiens), the Potency entry was “inactive”. In addition, the Potency entry in experiment [2] was “inactive and 43.3 µM (active)”; in experiment [3] it was “inactive and 43.3 µM (active)”. The outcome in experiment [14] was inactive.
Consider `CC1=CC[C@H]2C[C@@H]1C2(C)C`, for which the Potency entry in experiment [1], in [2], in experiment [3], in [5], in [6] and in experiment [15] was “inactive” each time. The Potency result in [8], in experiment [9], in experiment [10], in experiment [11], in [12] and in experiment [13] was “inactive” in each case. The Potency result with Aromatase (Homo sapiens) was “inactive”. For the same compound, in experiment [14], the compound was called inactive.
Turning to `OC[C@@H](O)[C@@H](O)[C@H](O)[C@@H](O)CO`, the Potency result in [1], in experiment [2], in [3], in experiment [5], in experiment [6] and in experiment [7] was “inactive” in each case. Further, the Potency entry in [8], in experiment [9], in experiment [10], in experiment [11], in experiment [12] and in [13] was “inactive” each time. The Potency result with Aromatase (Homo sapiens) was “inactive”. Further, in experiment [14], the compound was called inactive.
Turning to `Cc1cc(O)cc(C)c1Cl`, the Potency result in experiment [1], in [2], in experiment [3], in experiment [5], in [6] and in experiment [7] was “inactive” throughout. The Potency entry (in experiment [9]; in experiment [13]; in the experiment with Aromatase (Homo sapiens)) was “inactive” each time. In addition, in experiment [14], the compound was classed as inactive.
Turning to `CCCCC/C=C\C/C=C\CCCCCCCC(=O)OC`, the Potency entry in experiment [1], in [5], in experiment [6], in experiment [7], in experiment [8] and in experiment [9] was “inactive” each time. Besides, the Potency entry (in experiment [10]; in experiment [11]; in [12]; in experiment [13]; with Aromatase (Homo sapiens)) was “inactive” each time. Moreover, the Potency in [2] and in experiment [3] was 30.6 µM (active) throughout. Further, in [14], the outcome was inactive.
`CCCCCCCCCCCCN`: the Potency result in [1] and in experiment [13] was “inactive” in each case. Further, the Potency result in experiment [2] was “inactive and 15.4 µM (active)”; in experiment [3], “inactive and 21.7 µM (active)”; in [5] it was “inactive and 54.9 µM (active)”; in experiment [7] it was “inactive and 24.3 µM (active)”; in [9], “inactive and 54.9 µM (active)”; with Aromatase (Homo sapiens), 61.1 µM (active). Besides, the outcome in experiment [14] was inactive.
Turning to `CCCCNC(N)=O`, the Potency result in experiment [1], in experiment [2], in experiment [3], in experiment [5], in [6] and in experiment [7] was “inactive” each time. For the same compound, the Potency result (in [15]; in experiment [9]; in experiment [13]; with Aromatase (Homo sapiens)) was “inactive” each time. Moreover, in experiment [14], the compound was called inactive.
`CNC[C@H](O)[C@@H](O)[C@H](O)[C@H](O)CO`: the Potency entry in [1], in experiment [2], in experiment [3], in experiment [5], in experiment [6] and in [7] was “inactive” each time. The Potency result in experiment [15], in [9] and in [13] was “inactive” each time. Besides, the compound was classed as inactive in [14].
Consider `Cc1cc(NS(=O)(=O)c2ccc(N)cc2)no1`, for which the Potency result in [1], in experiment [2], in [3], in experiment [5], in [6] and in experiment [7] was “inactive” in each case. The Potency result in experiment [9] and in experiment [13] was “inactive” throughout. Moreover, the outcome in experiment [14] was inactive.
For `C=C1CC[C@H](O)CC1=C/C=C1\CCC[C@]2(C)[C@@H]([C@H](C)/C=C/[C@H](C)C(C)C)CC[C@@H]12`, the Potency in [2] is 10.6 µM (active) and 13.6 µM (active) and 30.6 µM (active); in [3] it was 12.1 µM (active) and 24.3 µM (active); in experiment [5], “inactive and 43.3 µM (active)”; in experiment [7], 60.6 µM (active); in experiment [15], 26.6 µM (active) and 54 µM (active) and 54.5 µM (active); in [9] it was 54.5 µM (active) and 54.9 µM (active). In the experiment with Aromatase (Homo sapiens), the Potency result is “inactive and 61.1 µM (active)”. Besides, the Potency result in [6] and in experiment [13] was “inactive” each time. Further, the compound was called inactive in experiment [14].
